# Measured values published in the supplement of paper PMC3334620.
# Whole data set: some 33,000 sequences, median “E-score (-0.5 to 0.5)” near -0.016, cut for the highest 2% near 0.32. This is one part of a sample in which the highest values are shown more often than they occur.
# Molecular target: T1, Stp1 (UniProt B3LFK1)
# T1 sequence: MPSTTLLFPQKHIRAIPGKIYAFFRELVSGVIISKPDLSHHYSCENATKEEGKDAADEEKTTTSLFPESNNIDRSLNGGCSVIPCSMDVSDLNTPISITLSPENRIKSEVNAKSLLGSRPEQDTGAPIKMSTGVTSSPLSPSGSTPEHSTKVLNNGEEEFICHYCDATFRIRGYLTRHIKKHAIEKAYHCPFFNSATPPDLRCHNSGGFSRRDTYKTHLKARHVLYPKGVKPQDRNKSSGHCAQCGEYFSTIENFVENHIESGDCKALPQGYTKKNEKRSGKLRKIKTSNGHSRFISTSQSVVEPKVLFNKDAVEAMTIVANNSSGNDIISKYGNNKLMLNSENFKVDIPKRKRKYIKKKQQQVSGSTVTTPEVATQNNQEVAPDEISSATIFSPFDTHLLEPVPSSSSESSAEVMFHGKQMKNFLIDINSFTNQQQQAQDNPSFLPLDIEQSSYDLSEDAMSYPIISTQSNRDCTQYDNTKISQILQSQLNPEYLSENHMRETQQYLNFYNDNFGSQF
# Experiment: PBM E-score (8-mer binding enrichment) (E-score (-0.5 to 0.5)); higher = stronger / more preferred TF binding
# Conditions: protein concentration: 200 nM; construct: GST-full length
# Protocol: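 Universal 'all 10-mer' protein binding microarrays (Agilent AMADID 015681) probed with GST-tagged S. cerevisiae TFs (full-length or DBD) made by in vitro transcription/translation (PURExpress), about 100-200 nM. Bound TF was detected with fluorescent anti-GST. Each ungapped 8-mer (which stands for itself and its reverse complement) is scored by the PBM enrichment score (E-score), a modified Wilcoxon-Mann-Whitney statistic from -0.5 to +0.5, computed with the Universal PBM Analysis Suite. Scale: above 0.35 generally sequence-specific binding.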
row,Sequence,PBM E-score
1,AGGCATTC,0.106
2,ATCTTGAG,-0.0881
3,CCAGTGAA,-0.0703
4,CTGCCTGA,-0.0731
5,GGCACGAA,0.389
6,GCGAGGCA,0.439
7,TACACGCA,-0.204
8,TAGCACCA,-0.0587
9,CCCGTTCA,-0.132
10,GGCATTAC,0.364
11,CTGCCCCC,-0.327
12,ACGTCGTG,-0.00714
13,CGTAATAC,0.186
14,AGCGCGAC,-0.149
15,CTACCGCA,0.0499
16,CAGCGCCA,0.0346
17,AACGCGCT,0.0273
18,CGCGCGCC,0.403
19,AGGCCTCC,-0.164
20,AGGGCAAT,0.156
21,GCGCCCCC,-0.129
22,ATGCCTCG,0.412

row,Sequence,PBM E-score
1,GCGGCCGA,0.139
2,CCCTGGTC,-0.41
3,ACGCGCGG,0.316
4,CGTGCCAG,0.172
5,CTACGGAA,0.0958
6,AATAAATG,0.219
7,CGAGGGAC,-0.245
8,TGCACTAA,0.109
9,AGCCGCCA,-0.122
10,CTTGCCTC,0.0687
11,CACGTAGG,-0.104
12,CAAGCGGA,-0.0234
13,CGAACCTC,-0.0892
14,GCCACGGC,0.469
15,CAGCCTTC,-0.091
16,CCAATAGG,0.0256
17,AGTATATC,0.0639
18,CGAGCCGC,0.385
19,GCCGCCTA,0.185
20,GCACGTGC,0.352
21,ATCTGCTC,-0.272
22,AAAGCCGT,0.386

row,Sequence,PBM E-score
1,CAGTCAAC,-0.139
2,AATTGCCG,0.341
3,CACCCACC,-0.192
4,ATGCCGGC,0.0928
5,ACCGTATA,-0.0953
6,CCTTACAG,0.0881
7,ACAAGGGC,-0.0113
8,AACGGCAC,0.472
9,GCTTAGAC,-0.11
10,ACAGCCGC,0.25
11,TCCGTGCA,0.258
12,GACGGCTC,0.307
13,ACGGCTGC,0.289
14,ACAGGTAG,-0.126
15,GCTGGGTA,-0.175
16,CCCTTATA,-0.15
17,GATGCGCC,0.194
18,GTAGCTGA,-0.154
19,GCAAGGCA,0.38
20,CGATGCCA,0.105
21,GCGCCACA,0.334
22,TCGTGCCA,0.177

row,Sequence,PBM E-score
1,TCGGCTAA,0.145
2,GGGAGGCA,0.00612
3,AAAACAAA,0.128
4,TAACCACA,-0.022
5,AAAGGGAC,-0.055
6,GCGGCTAA,0.304
7,ACTTAGAA,0.0195
8,CCGCGCCA,0.252
9,CCCGTGGC,0.046
10,AGAGAGTC,-0.173
11,GAGCCGCA,0.448
12,GACCTTTA,-0.0597
13,CATTATGG,-0.177
14,CAGCAGTA,-0.0846
15,ACTTTTTA,0.157
16,AGCGCCCA,-0.225
17,ATGCCTCA,0.279
18,CGGCGTAC,0.36
19,CGCGTGCA,0.0968
20,ACGGCACC,0.484
21,CGCCGCCG,0.402
